Records with an inconclusive call do not appear. Calls of active or inactive are those of the source. Unless noted, calls follow the shape of the dose curve; as a rule, active = well fitted curve in the direction sought with a large enough effect in the repeat runs; inconclusive = weak or mixed curves; inactive = no such curve, though single readings can be large; an effect the other way counts as inactive or inconclusive.
What was measured:
[1] = qHTS assay to identify small molecule antagonists of the retinoic acid receptor (RAR) signaling pathway (AID 1159552; also: nearly all actives have a fitted effect of over 50% in size)
Summary of the method: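 Retinol signaling pathway inhibitors screened in C3RL4 RARE-luciferase reporter cells seeded overnight at 37 C, then compounds added with 1 uM (final) retinol as pathway substrate. After 6 hr at 37 C, luciferase luminescence read after 30 min at room temperature.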

[2] = qHTS assay to identify small molecule agonists of the retinoic acid receptor (RAR) signaling pathway (AID 1159553)
Summary of the method: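 C3RL4 cells carrying a RARE luciferase reporter were plated overnight at 37 C, then exposed to compounds in DMSO for 6 hr at 37 C and 5% CO2. Luminescence was read 30 min after luciferase reagent addition at room temperature.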

[3] = qHTS assay to identify small molecule antagonists of the estrogen related receptor (ERR) signaling pathway from Tox21 library - cell viability counter screen (AID 1224834); also: nearly all actives have a fitted effect of over 30% in size
Summary of the method: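 ERR reporter cells were plated 6 h before compound addition, then exposed to test compounds in DMSO for 17.5 h at 37 C. Viability was read as CellTiter-Fluor fluorescence after a 30-minute incubation at 37 C.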

[4] = qHTS assay to identify small molecule agonists of the constitutive androstane receptor (CAR) signaling pathway - cell viability counter screen (AID 1224836); also: nearly all actives have a fitted effect of over 45% in size
Summary of the method: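 HepG2 cells stably carrying hCAR and a CYP2B6-2.2kb reporter; 15-concentration compounds plus PK11195 (final 0.75 uM), 23 hr at 37 C/5% CO2. Viability read by CellTiter-Fluor fluorescence.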

[5] = qHTS assay to identify small molecule antagonists of the constitutive androstane receptor (CAR) signaling pathway - cell viability counter screen (AID 1224837); also: nearly all actives have a fitted effect of over 45% in size
Summary of the method: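 HepG2 cells stably expressing hCAR and a CYP2B6-2.2kb reporter were plated and pre-incubated 4 hr at 37 C/5% CO2, then given compounds at 15 concentrations plus 50 nM CITCO (final). After 23 hr, viability was read by CellTiter-Fluor fluorescence.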

[6] = biological target: Nuclear receptor subfamily 1 group I member 3 (Homo sapiens) (UniProt Q14994); assay: qHTS assay to identify small molecule antagonists of the constitutive androstane receptor (CAR) signaling pathway (AID 1224838); also: nearly all actives have a fitted effect of over 40% in size
Summary of the method: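 HepG2 cells stably co-transfected with hCAR and a CYP2B6-2.2kb luciferase reporter were seeded 4 h before compound addition at 15 concentrations. Cells were stimulated with 50 nM CITCO (final) for 24 h at 37 C; luciferase luminescence was then read.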

[7] = biological target: Nuclear receptor subfamily 1 group I member 3 (Homo sapiens) (UniProt Q14994); assay: qHTS assay to identify small molecule agonists of the constitutive androstane receptor (CAR) signaling pathway (AID 1224839);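 also: HepG2 cells stably carrying human CAR and a CYP2B6 luciferase reporter; nearly all actives have a fitted effect of over 15% in size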
Summary of the method: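 HepG2 cells stably co-transfected with hCAR and a CYP2B6-2.2kb luciferase reporter; compounds at 15 concentrations with 0.75 uM PK11195 present. After 24 hr at 37 C, luciferase read by ONE-Glo luminescence.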

[8] = qHTS assay to identify small molecule antagonists of the estrogen related receptor signaling pathway with the pleiotropic PPARgamma coactivator (PGC) from Tox21 10K library - cell viability counter screen (AID 1224840; active = well fitted cell-killing curve with a large enough effect in the repeat runs, not every such curve was filed as active; also: nearly all actives have a fitted effect of over 40% in size)
Summary of the method: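 PGC/ERR cells were seeded at 2,000 cells/well and left 6 hours at 37 C/5% CO2 before pin-tool addition of compounds in DMSO. After 17.5 hours at 37 C, CellTiter-Fluor was added and fluorescence read 30 minutes later.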

[9] = biological target: Thyrotropin receptor (Homo sapiens) (UniProt P16473); assay: qHTS assay to identify small molecule agonists of the thyroid stimulating hormone receptor (TSHR) signaling pathway (AID 1224843; calls by dose curve; also: nearly all actives have a fitted effect of over 45% in size)
Summary of the method: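 TSHR-HEK293 cells in agonist mode, 30 min room-temperature step, then cAMP measured by competitive HTRF (cAMP-d2 with anti-cAMP cryptate) after 1 h at room temperature. Tested at 15 concentrations in triplicate.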

[10] = qHTS assay to identify small molecule agonists of the hypoxia (HIF-1) signaling pathway - cell viability counter screen (AID 1224844; calls by dose curve; also: nearly all actives have a fitted effect of over 50% in size)
Summary of the method: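 HRE-bla ME-180 cells in medium with 0.5% dialyzed FBS were preincubated 5 hrs at 37C, exposed to compounds for 17 hrs, then viability was read as CellTiter-Glo luminescence after 30 min at room temperature, in the reporter wells.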

[11] = qHTS assay to identify small molecule agonists of H2AX (AID 1224845; active = well fitted activation curve with a large enough effect in the signal ratio in the repeat runs, not every such curve was filed as active; the % refers to the signal ratio)
Summary of the method: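 Wild-type CHO-K1 cells, plated overnight, exposed 3hr at 37C to 15 concentrations (0.76% DMSO final). Lysed, then HTRF anti-pH2AX (S139) cryptate and anti-H2AX-d2 antibodies, 24 hr room temperature; 665/620 nm emission read.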

[12] = qHTS assay to identify small molecule agonists of the hypoxia (HIF-1) signaling pathway (AID 1224846; active = well fitted activation curve with a large enough effect in the signal ratio in the repeat runs, not every such curve was filed as active; the % refers to the signal ratio)
Summary of the method: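 HRE-bla ME-180 cells (beta-lactamase reporter under hypoxia response element) were plated at 2,000 cells/well in medium with 0.5% dialyzed FBS, rested 5 hrs, then given compounds in DMSO for 17 hrs at 37C, 5% CO2. Reporter induction was read with CCF4-AM FRET substrate.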

[13] = qHTS assay to identify small molecule agonists of H2AX - cell viability counter screen (AID 1224847; calls by dose curve; also: top concentration of the series differs between compounds; nearly all actives have a fitted effect of over 30% in size)
Summary of the method: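 CHO-K1 cells plated overnight at 37C, then exposed 3 h at 37C to compounds at 15 concentrations (0.76% DMSO final). Viability by CellTiter-Glo luminescence after 30 min at room temperature.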

[14] = qHTS RealTime-Glo MT Cell Viability Assay in HepG2 cells - 24 hour (AID 1224867); also: nearly all actives have a fitted effect of over 50% in size
Summary of the method: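 Viability was tracked continuously by NanoLuc luminescence from prosubstrate reduced by living HepG2 cells, at successive time points over 40 h of compound exposure. Cells with reagent were preincubated 5 h at 37 °C before compound addition.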

[15] = biological target: Luciferin 4-monooxygenase (Photinus pyralis) (UniProt P08659); assay: qHTS assay to identify small molecule inhibitors of firefly luciferase (AID 1224835); also: nearly all actives have a fitted effect of over 25% in size
Summary of the method: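 Biochemical qHTS: compounds run as interplate titrations against purified firefly enzyme, with D-luciferin and ATP each at its KM concentration. Light output recorded by CCD imaging.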

[16] = qHTS assay to identify small molecule antagonists of the estrogen related receptor signaling pathway with the pleiotropic PPARgamma coactivator (PGC) from Tox21 10K library (AID 1224841; call rule not given here; also: actives are mostly falling curves and most rising ones were filed inactive; nearly all actives have a fitted effect of over 50% in size)
Summary of the method: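 PGC/ERR reporter cells were seeded at 2,000 cells/well and held 6 hours at 37 C/5% CO2 before pin-tool addition of compounds in DMSO. After 18 hours at 37 C, One-Glo was added and luminescence read after 30 minutes at room temperature.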

[17] = qHTS assay to identify small molecule agonists of the estrogen related receptor signaling pathway with the pleiotropic PPARgamma coactivator (PGC) from Tox21 10K library (AID 1224842); also: nearly all actives have a fitted effect of over 15% in size
Summary of the method: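 PGC/ERR reporter cell line, 2,000 cells per well, incubated 6 h at 37 C before 23 nL compound in DMSO was added. After 18 h at 37 C, One-Glo luminescence read following 30 min at room temperature.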

[18] = qHTS assay to identify small molecule agonists of the estrogen related receptor (ERR) signaling pathway from Tox21 library (AID 1224849; calls by dose curve; also: nearly all actives have a fitted effect of over 15% in size); conditions: ERR reporter cell line, ONE-Glo luciferase, 18 h; at 92.4 µM (top of the series) unless noted
Summary of the method: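 ERR reporter cell line (NTP) seeded, rested 6 h at 37 C/5% CO2, then pinned with Tox21 compounds in DMSO. After 18 h at 37 C, ONE-Glo luciferase luminescence was read following 30 min at room temperature.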
% is scaled to controls: 0 for no effect and ±100 for the full control effect.

Chain of Luciferin 4-monooxygenase (Photinus pyralis) (P08659 whole entry, looked up): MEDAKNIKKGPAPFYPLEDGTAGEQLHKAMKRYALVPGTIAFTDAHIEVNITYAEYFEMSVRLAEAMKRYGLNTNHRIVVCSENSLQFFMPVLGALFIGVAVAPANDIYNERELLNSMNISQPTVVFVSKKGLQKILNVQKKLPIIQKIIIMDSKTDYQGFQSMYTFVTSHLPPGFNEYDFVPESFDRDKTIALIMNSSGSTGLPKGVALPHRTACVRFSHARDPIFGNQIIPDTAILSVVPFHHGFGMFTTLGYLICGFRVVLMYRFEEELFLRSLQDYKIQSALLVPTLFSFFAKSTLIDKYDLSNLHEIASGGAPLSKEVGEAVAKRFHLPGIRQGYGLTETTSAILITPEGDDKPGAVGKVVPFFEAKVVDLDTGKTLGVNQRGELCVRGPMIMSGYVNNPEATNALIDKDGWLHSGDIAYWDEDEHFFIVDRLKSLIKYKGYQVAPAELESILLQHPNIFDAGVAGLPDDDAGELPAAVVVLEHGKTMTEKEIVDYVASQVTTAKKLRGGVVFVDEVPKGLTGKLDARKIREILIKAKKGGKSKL
Chain of Nuclear receptor subfamily 1 group I member 3 (Homo sapiens) (Q14994 whole entry, looked up): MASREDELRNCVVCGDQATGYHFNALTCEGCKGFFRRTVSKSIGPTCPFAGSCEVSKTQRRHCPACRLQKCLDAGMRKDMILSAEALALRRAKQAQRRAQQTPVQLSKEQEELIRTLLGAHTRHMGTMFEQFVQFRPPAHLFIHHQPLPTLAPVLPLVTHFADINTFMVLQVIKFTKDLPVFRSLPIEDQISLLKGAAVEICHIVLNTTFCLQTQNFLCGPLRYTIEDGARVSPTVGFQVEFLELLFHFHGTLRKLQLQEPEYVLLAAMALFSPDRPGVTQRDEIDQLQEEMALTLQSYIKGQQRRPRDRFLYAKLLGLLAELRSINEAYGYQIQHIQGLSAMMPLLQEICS
Chain of Thyrotropin receptor (Homo sapiens) (P16473 whole entry, looked up): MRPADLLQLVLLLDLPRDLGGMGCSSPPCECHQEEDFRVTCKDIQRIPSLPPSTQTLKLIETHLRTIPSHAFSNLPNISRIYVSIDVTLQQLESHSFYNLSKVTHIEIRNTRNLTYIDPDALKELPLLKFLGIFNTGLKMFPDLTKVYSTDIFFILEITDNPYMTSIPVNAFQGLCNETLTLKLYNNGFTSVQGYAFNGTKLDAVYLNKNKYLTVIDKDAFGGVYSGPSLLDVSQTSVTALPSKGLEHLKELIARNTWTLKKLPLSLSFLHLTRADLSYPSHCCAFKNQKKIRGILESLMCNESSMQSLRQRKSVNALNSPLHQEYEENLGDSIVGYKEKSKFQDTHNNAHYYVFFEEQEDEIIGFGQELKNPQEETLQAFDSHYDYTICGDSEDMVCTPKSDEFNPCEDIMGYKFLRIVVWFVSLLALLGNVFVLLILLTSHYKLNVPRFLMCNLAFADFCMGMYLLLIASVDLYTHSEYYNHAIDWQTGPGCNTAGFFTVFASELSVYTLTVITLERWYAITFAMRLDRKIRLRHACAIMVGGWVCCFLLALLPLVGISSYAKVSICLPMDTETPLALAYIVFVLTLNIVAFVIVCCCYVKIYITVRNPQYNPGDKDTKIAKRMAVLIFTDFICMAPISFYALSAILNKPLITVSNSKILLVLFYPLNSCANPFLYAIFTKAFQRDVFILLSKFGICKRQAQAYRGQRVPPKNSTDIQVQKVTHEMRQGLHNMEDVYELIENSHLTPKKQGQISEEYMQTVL

NCC1CCC(C(=O)Oc2ccc(CCC(=O)O)cc2)CC1 (stereo not given)
inactive: outcome [1] | Potency [2] | outcome [3] | outcome [4] | outcome [5] | outcome [6] | Potency [7] | outcome [8] | Potency [9] | outcome [10] | outcome [11] | outcome [12] | outcome [13] | outcome [14]

CCCCCCC(O)CO (stereo not given)
inactive: outcome [1] | Potency [2] | outcome [4] | outcome [5] | outcome [6] | Potency [7] | outcome [8] | outcome [10] | outcome [11] | outcome [12] | outcome [13] | outcome [14]

CC(C)(C)C(=O)NCCCC(=O)O
inactive: outcome [1] | Potency [2] | outcome [3] | Potency [15] | outcome [4] | Potency [7] | outcome [8] | Potency [9] | outcome [10] | outcome [11] | outcome [13] | outcome [14]

CCCCCCCCCCCC(C)=O
inactive: outcome [1] | Potency [2] | outcome [3] | Potency [15] | outcome [4] | outcome [5] | outcome [8] | Potency [16] | Potency [17] | Potency [9] | outcome [10] | outcome [11] | outcome [12] | outcome [13] | activity change, positive = activation [18] -0.269% | outcome [14]

CCCCCCCCCCCCCC(=O)OCC
inactive: outcome [1] | Potency [2] | outcome [3] | Potency [15] | outcome [4] | outcome [5] | outcome [6] | Potency [7] | outcome [8] | Potency [9] | outcome [10] | outcome [11] | outcome [12] | outcome [13] | outcome [14]

CCCCCCCCCCCCCCCCN(C)C
inactive: activity, negative = inhibition [1] 3.34% [at 8.39 µM] | activity change, negative = inhibition [15] 3.25% [at 10.5 µM] | viability change, negative = cytotoxic [4] 4.94% [at 8.39 µM] | activity change, negative = cytotoxicity [5] 4.91% [at 8.39 µM] | viability change, negative = cytotoxic [8] 6.95% [at 8.39 µM] | activation [9] -17.9% [at 8.39 µM] | activity change, negative = cytotoxicity [10] -5.55% [at 6.97 µM] | activation (H2AX phosphorylation) [11] 1.56% [at 14 µM] | activation [12] -0.212% [at 7.01 µM] | activity change, negative = cytotoxicity [13] -3.36% [at 14 µM] | activity change, negative = cytotoxicity [14] -0.0663% [at 6.97 µM]
